In PubChem BioAssay (NCI):
This is part of a sample that, as a whole, favours compounds with a hit. Of some 79,000 tested, about 15% had one in any assay. A number with no mark means an inactive call. Activity calls are given as the source filed them. Cut-off read from the data, not from the text of the source: active = growth inhibition above about 70%; inactive = the rest.

Experiments:
[1] = NCI Yeast Anticancer Drug Screen. Data for the rad50 strain (AID 155);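 note: 0% = growth of vehicle-only cultures of the same strain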; conditions: S. cerevisiae rad50 strain growth inhibition; at 50.0 µM; active compounds read high
Outline: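 Relative growth inhibition (compound vs vehicle) was measured in yeast with a defined repair-gene alteration.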

[2] = NCI Yeast Anticancer Drug Screen. Data for the mec2-1 strain (AID 157); conditions: S. cerevisiae mec2-1 strain, at 50.0 µM, active compounds read high
Outline: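 Using mec2-1 yeast: add compound, measure growth, express inhibition versus vehicle-treated cultures.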

[3] = NCI Yeast Anticancer Drug Screen. Data for the sgs1 mgt1 strain (AID 161);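 note: 0% = growth of cultures given vehicle only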; conditions: S. cerevisiae sgs1 mgt1 strain, at 50.0 µM, active compounds read high
Outline: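 Percent growth inhibition was derived by comparing compound-exposed mutant yeast with vehicle-exposed cultures. The strain carries alterations in DNA damage repair.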

[4] = NCI Yeast Anticancer Drug Screen. Data for the cln2 rad14 strain (AID 165);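 note: 0% = growth equal to vehicle treated cultures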; conditions: S. cerevisiae cln2 rad14 strain, at 50.0 µM, active compounds read high
Outline: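 Yeast strain cln2 rad14, bearing defects in cell cycle control and DNA repair, serves as the test system; values reflect growth inhibition compared with vehicle.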

[5] = NCI Yeast Anticancer Drug Screen. Data for the bub3 strain (AID 167); conditions: S. cerevisiae bub3 mutant strain, at 50.0 µM, active compounds read high
Outline: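 Screening used yeast with an engineered genetic alteration affecting cell cycle control. Compound-exposed cultures were compared with vehicle cultures, and reduced growth was taken as inhibition.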

[6] = NCI Yeast Anticancer Drug Screen. Data for the mlh1 rad18 strain (AID 175); conditions: S. cerevisiae mlh1 rad18 strain growth inhibition; at 50.0 µM; active compounds read high
Outline: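 Steps: expose repair-defective yeast to compound; measure growth; express inhibition against vehicle-treated controls.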

SMILES | growth inhibition [1] | growth inhibition [2] | growth inhibition [3] | growth inhibition [4] | growth inhibition [5] | growth inhibition [6]
COc1ccc(C(=O)C(Br)C(Br)C(=O)O)cc1 (stereo not drawn) | 24.6% | 24.4% | 6.35% | -64.7% | 5.45% | 38.9%
NC(=S)NN=C1CCCC1 | 2.2% | -5.8% | 4.75% | -19.6% | -2.45% | 7.75%
O=S(=O)(O)c1ccc(O)c2ccccc12 | -12.6% | 19.4% | 0% | -30.1% | 11.7% | 56.2%
O=C(c1ccc(O)cc1)c1ccc(O)cc1 | 30.4% | -6.6% | 15.2% | -49.1% | -9.15% | 17.2%
O=C(O)CCC(=O)OC(C1CO1)C(OC(=O)CCC(=O)O)C1CO1 (stereo not drawn) | -0.85% | -16.5% | -7.3% | 3.3% | -11.6% | -44.7%
OC(c1ccccn1)C(O)c1ccccn1 (stereo not drawn) | -2.55% | -4.45% | -0.6% | -9% | -5.6% | 3.2%
Cc1cc2ccccc2c(O)c1C#N | 32.5% | 17.9% | 6.3% | -4.3% | 1.3% | 48.9%
O=c1cc(-c2ccccc2)[nH]c2c1CCCC2 | -17.8% | -21.4% | -12.2% | -23.8% | 0.95% | -3.5%
Cc1ccc(CCCC(=O)O)c(C)c1 | 6.5% | -0.25% | 22.1% | 1.45% | 28.9% | 45.6%
O=C(c1ccccc1)C1CCC1 | 22.6% | -5.25% | 10.2% | -17.5% | 7.95% | 6.75%
NC(N)=Nc1cc2ccccc2c2ccccc12 | -1.2% | -7.15% | -7.5% | -14% | -3% | -4.95%
O=C(O)/C=C/C(=O)NCc1ccccc1 | 34.6% | 42.6% | 48% | 1.4% | 44.4% | 26.7%
CC(C)OC(C(=O)O)c1ccccc1 (stereo not drawn) | -18.2% | 2.2% | -3.65% | 11.8% | 1.05% | 0%
C[C@@H](c1ccccc1)[C@@H](C(=O)O)c1ccccc1 | 8.3% | 5.4% | 8.3% | -38.6% | -5.65% | 29.7%
O=C(O)CCC(NC(=O)OCc1ccccc1)C(=O)O (stereo not drawn) | -4.05% | 2.55% | -8.45% | 9.55% | -21.2% | -5.15%
CC(=O)c1cc2c(cc1F)C(C)(C)CCC2(C)C | -23.2% | -30.4% | -19.1% | -32.5% | -20.1% | -18.6%
O=C(NCc1ccco1)Nc1c(Cl)cc(Cl)cc1Cl | -3.1% | -26.1% | -2.85% | 2.65% | -13.4% | -3.6%
O=C(NCO)c1ccccc1 | 36.2% | 1.95% | -1.65% | 7.75% | 13.9% | 27.9%
CC1(C)N=C(N)N=C(N)N1c1cccc(Br)c1 | -14.3% | -14.4% | -13.1% | 7.15% | -0.95% | 2.3%
Nc1ccc(NC(=O)c2cccc(N)c2)cc1 | 15.2% | 3.5% | 6.4% | -7.8% | 19.2% | 22%
COc1cccc(/C=N/NC(=S)NC2CC3CCC2C3)c1O (stereo not drawn) | -21.6% | -33.1% | -3.4% | -9.9% | -13.9% | -3.5%
CCOC(=O)c1cc(/C=C/c2cccc(Cl)c2)on1 | 57.2% | 27.6% | 25.9% | 26.1% | 8.1% | 47.4%

SMILES | growth inhibition [1] | growth inhibition [2] | growth inhibition [3] | growth inhibition [4] | growth inhibition [5] | growth inhibition [6]
OC1OC(COC(c2ccccc2)(c2ccccc2)c2ccccc2)C(O)C(O)C1O (stereo not drawn) | -11.9% | -0.95% | -16.6% | 14.4% | -3.7% | -17%
CC(=O)CC(=O)N(C)C | 0.3% | -0.6% | 6.9% | -13.9% | -2.5% | 24.2%
Cc1c(O)cnc2nn(-c3ccccc3)c(=N)n12 | 19.5% | 11.4% | 35.7% | 15.9% | 15% | 12.9%
CSC(=N\N=C\c1ccc(N(C)C)cc1)/N=C/N(C)C | -4.3% | -8.15% | 6.05% | 7.65% | 18.6% | 25.1%
COc1ccc(C(O)c2ccccc2)cc1 (stereo not drawn) | 2.2% | -17.4% | -34.9% | -50.2% | -28.1% | -15.2%
Cc1c(O)cccc1O | -5.55% | -17.4% | 7.8% | 7.1% | -8.2% | -8.3%
CCN=c1cc2sc3cc(NCC)c(C)cc3nc-2cc1C | -22.1% | -35.8% | -16.4% | -14.4% | -15.4% | -22.6%
Cc1cc(C)c(N)c(S(=O)(=O)O)c1 | -0.7% | -6.45% | -24.1% | -63% | 11.2% | -13.7%
COc1cccc(COC(=O)Nc2ccccc2)c1OC | 29.9% | 21.4% | 29.7% | 21.5% | 42.5% | 0.65%
CCCNC(=O)c1ccc(S(N)(=O)=O)cc1 | -1.5% | 1% | -13.2% | -4.55% | 2.55% | -0.25%
N#C/C(=C\c1cc(O)c(O)c(O)c1)C(N)=O | 29.8% | -14.8% | 24.6% | 2.6% | 25.7% | 35.5%
CC(C)OC(=O)c1cc(NC(=S)OC(C)C)ccc1Cl | 3.95% | 10.2% | 22.9% | 15.3% | 32.5% | 85.1% (active)
Cc1cc(N)ccc1-c1ccc(N)cc1C | -3% | -6.45% | 4.45% | -39% | -23.1% | 37.8%
Cc1cc(Cc2cc(C)c(N)cc2N)c(N)cc1N | -1.6% | -49.4% | -23.9% | 15.2% | -2.25% | 15.9%
Oc1ccc(O)cc1 | 20.6% | 15% | -0.45% | -22.6% | -0.85% | 40.3%
COc1ccc(OC)c(/C=C2\CCc3ccccc3C2=O)c1 | 17.4% | -30.1% | 27.5% | 7.4% | 47.7% | -23.6%
CCC(C)(C)C1CCC(O)CC1 (stereo not drawn) | 10.2% | 6.6% | 12.7% | -53.5% | -5.15% | 1.5%
CCN(CC)C(=O)/C=C(/C)c1ccccc1 | -12.6% | -2.65% | -22.2% | -6.95% | 4.25% | -29.8%
COc1ccc2c(c1)CCc1c-2n[nH]c1-c1[nH]nc2c1CCc1cc(OC)ccc1-2 | 0.5% | 0.35% | -11.2% | -5.55% | -16.1% | -5%
O=C(N/N=C/c1ccccc1O)Nc1nn[nH]n1 | -15.8% | -10.2% | 16.1% | -7.8% | 0.85% | 9%
CC1CCCC(CC(N)=O)CC1 (stereo not drawn) | 7.8% | 1.05% | 2.1% | 1.3% | 0.7% | 4.2%
